# In PubChem BioAssay AID743446 (Broad Institute, 2014):
# Results with a measured potency or affinity are listed apart. Active and inactive are the calls of the source. How the calls were made is not given here.
# Experiment: HEK293 cell cytotoxicity, dose response, cytotoxicity control, plate reader, cherry-picked samples (AID 743446)
# Settings: active compounds read low; at 26 µM unless noted
row,SMILES,max activity
1,C[C@@H]1CN([C@H](C)CO)C(=O)c2cc(C#CCN(C)C)cnc2O[C@@H]1CN(C)C(=O)CN1CCOCC1,12.9% [at 0.195 µM] (inactive)
2,CCN(CC)S(=O)(=O)c1cc(C(=O)OCC(=O)Nc2ccc(-c3nc4ccc(C)cc4s3)cc2)ccc1F,-18.3% (inactive)
3,C[C@H]1CCCCO[C@@H](CN(C)C(=O)Nc2ccc(F)cc2)[C@@H](C)CN([C@@H](C)CO)C(=O)c2cc(NC(=O)C3CCCCC3)ccc2O1,-14.5% [at 6 µM] (inactive)
4,COc1ccc(OCC(=O)Nc2nccs2)cc1,15.2% [at 1.6 µM] (inactive)
5,N#C[C@@H]1[C@H](c2ccc(C#Cc3cccc(F)c3)cc2)[C@@H](CO)N1C(=O)C1CCC1,22.1% [at 12 µM] (inactive)
6,O=C(Nc1ccc(Cl)cc1)Nc1ccccc1C(=O)O,16.5% [at 0.1 µM] (inactive)
7,C[C@H]1CN([C@@H](C)CO)C(=O)c2cc(NC(=O)Nc3ccccc3)ccc2O[C@H]1CN(C)Cc1ccc(-c2ccccc2)cc1,25.6% [at 0.1 µM] (inactive)
8,C[C@H](CO)N1C[C@H](C)[C@H](CN(C)S(=O)(=O)c2ccc(C(F)(F)F)cc2)OCc2ccccc2-c2c(n(C)c3ccccc23)C1=O,-10.7% [at 1.6 µM] (inactive)
9,CCCC(=O)N1CCCC(c2cc(C(=O)Nc3ccccc3)no2)C1 (stereo unspecified),-23.2% [at 0.05 µM] (inactive)
10,Cc1ccoc1C(=O)Nc1ccc2ccccc2c1,-16.8% [at 0.1 µM] (inactive)
11,O=C(O)c1cccc(-c2nc3ccccc3[nH]2)c1,-25.9% [at 0.38 µM] (inactive)
12,CCC(=O)Nc1cc2nn(-c3ccc(OC)cc3)nc2cc1C,0% [setting not given] (inactive)
13,O=C(Nc1ccc2c(c1)OCCO2)c1ccc(Cl)cc1Cl,-20.3% [at 3 µM] (inactive)
14,COc1ccc(C(=O)Nc2nnc(SCC(=O)NCc3ccco3)s2)c(OC)c1,15% (inactive)
15,O=C(O)c1ccc(N/N=C/c2c[nH]c3ccccc23)cc1,10.4% [at 3 µM] (inactive)
16,Cc1ccccc1S(=O)(=O)N1[C@H](C#N)[C@H](c2ccc(C#CC3CCCCC3)cc2)[C@H]1CO,29.2% [at 3 µM] (inactive)
17,O=C(O)c1cccc(COc2ccc(CO)cc2Cl)c1,13.3% [at 6 µM] (inactive)
18,CC(=O)c1ccc(Nc2nc(-c3sc(C)nc3C)cs2)cc1,-13.6% (inactive)
19,Cc1cccn2c(CNCC3(c4ccccc4)CCCC3)c(C(=O)N3CCOCC3)nc12,13.8% [at 3 µM] (inactive)
20,CC1CN(C(=O)c2cccc(S(=O)(=O)Nc3cc(Cl)ccc3Cl)c2)CC(C)O1 (stereo unspecified),5.34% (inactive)
21,COc1cccc(C(=O)Nc2ccc3c(c2)OC[C@@H](C)N(CC2CC2)C[C@H](C)[C@H](OC)CN(C)C3=O)c1,13% [at 0.05 µM] (inactive)
22,O=C(O)c1ccc(N/N=C/c2ccc(OC(=O)c3cccc(Cl)c3)cc2)cc1,-7.42% [at 3 µM] (inactive)
23,COc1cc(NC(=O)c2cccc3c(-c4cnn(C)c4)coc23)cc(OC)c1OC,-34.1% (inactive)
24,CCC(=O)N(C)C[C@H]1Oc2cc(C#CCC(C)C)ccc2S(=O)(=O)N([C@H](C)CO)C[C@@H]1C,21.8% [at 0.05 µM] (inactive)
25,CCOc1ccc(C(=O)Nc2nnc(SCC(=O)NCC3CCCO3)s2)cc1 (stereo unspecified),27.5% [at 3 µM] (inactive)
26,CCCCn1nnnc1C(c1cc2ccccc2o1)N1CCN(c2ccncc2)CC1 (stereo unspecified),11.8% (inactive)
